From the OligoGym collection

The sequences below were run against MCM6 (assay: pooled miR-30 sensor sort-seq; sequence = guide strand). Settings: shRNA.

Going from ATGAATAGCAACTTGATCCCGC to TAGAACATGATCATAGTGTGTG, the sensor-assay potency score (higher = more potent) rises from 0.187 to 0.881.

Compared with TAGATTTTTATCTTGACTCATC, ATATCTTCTGATATCATCGAGG is higher in sensor-assay potency score (higher = more potent): -0.898 for the first, -0.536 for the second.

Going from TAAAGTCACACTTGTCACCAGC to TTACACATGAAAACAAAGGTAT, the sensor-assay potency score (higher = more potent) rises from -0.442 to -0.0386.

Compared with TACAACACACACCATTATCAGC, TTGATTTATTCAGTAACCGGAA is higher in sensor-assay potency score (higher = more potent): -1.14 for the first, -0.345 for the second.

Compared with TATCTCTGATTCGATTTCCTTC, TTGATCTAGATTGACATCAGGT is higher in sensor-assay potency score (higher = more potent): -0.514 for the first, 0.643 for the second.

For TTTGGTTCCAACTTCACTGGGA, the sensor-assay potency score (higher = more potent) was 1.01.

Each sequence was assayed against MED17 in the same assay as above. Settings: shRNA.

Compared with TATCTTTTTATCCAGATCGAGA, TATTATTTTACATCTTGTCATA is lower in sensor-assay potency score (higher = more potent): -1.18 for the first, -1.34 for the second.

Compared with TTTACATAAGAGAACATTCTGT, TTGCTGAACTGCATGTACCTGG is higher in sensor-assay potency score (higher = more potent): -0.192 for the first, 0.418 for the second.

Going from TTCTGTAGCTCAGATCTCCGAG to TTCAGGTATCTTTTTATCCAGA, the sensor-assay potency score (higher = more potent) falls from 0.121 to -0.5.

Compared with TATTACTGCACAGTCATCTTAC, TCTATGTACAACTCGAATCTGC is higher in sensor-assay potency score (higher = more potent): -0.307 for the first, -0.242 for the second.

Compared with TTATCTTGTAAAACATCACTTT, TACACTAGGTGTCTCAACTGGT is higher in sensor-assay potency score (higher = more potent): -0.0835 for the first, 0.232 for the second.

Going from TTTTATTCCACTGAACTTCTTT to TTTATGAAACTCTCTAATCAGT, the sensor-assay potency score (higher = more potent) falls from 0.579 to -0.898.

What follows are sequences tested against MED28 in the same assay as above. Settings: shRNA.

First: TTAGTTCTGACACATCCTCTTT
Second: TTCGAATTTCTTCCTGATCGGT
The sensor-assay potency score (higher = more potent) of the first is lower: -0.943 for the first, -0.329 for the second.

Going from TAGTTCTGACACATCCTCTTTG to TTTGTAAGAAAAAACATTCTGT, the sensor-assay potency score (higher = more potent) rises from -0.787 to 0.226.

First: TAAGAAAAAACATTCTGTCTGT
Second: TGTCTGTCTTGCAATATCCAGA
The sensor-assay potency score (higher = more potent) of the first is higher: 0.366 for the first, -0.689 for the second.

Compared with TCGTCCACCAAAGTACTGCTGG, TCGAATTTCTTCCTGATCGGTG is lower in sensor-assay potency score (higher = more potent): -0.123 for the first, -0.612 for the second.

First: TAAAATGAACTCATTATCTGGC
Second: TAACTTGCTCTGGTTTCTGGAC
The sensor-assay potency score (higher = more potent) of the first is higher: 0.719 for the first, -0.587 for the second.

Sequence TTCCGCTGTAATTCATTCCTTA has a sensor-assay potency score (higher = more potent) of 0.0365.

Each sequence was assayed against MED31 in the same assay as above. Settings: shRNA.

First: AACATGTGTAAACACTGAGGGT
Second: TATTGGAGCAGCTCTAACATGT
The sensor-assay potency score (higher = more potent) of the first is lower: -0.84 for the first, -0.528 for the second.

First: TCCAACTCCAACTGAAACCGAA
Second: TTGTCTTTGAAGTAACCTCTTT
The sensor-assay potency score (higher = more potent) of the first is lower: -1.04 for the first, -0.371 for the second.

Going from TTTGCTGTTGCTGCTCTGCCAA to TTTTTTGTCTTCACTGTACAAA, the sensor-assay potency score (higher = more potent) rises from -0.936 to -0.668.
